Sm TGR block: S. mansoni TGR enzyme inhibition. purified TGR, DTNB reduction, TNB absorbance 405 nm. 360,000 compounds, 3% hits. Potency, µM (doses to about 114 µM), inactives show at the highest dose activity change, negative = inhibition, hits mostly inhibitors. Q962Y6. AID 485364; further: potency means the concentration at half of the fitted maximal effect; on the % scale 0 is the no-effect control and ±100 the full control effect; nearly all actives have a fitted effect of over 60% in size
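Kinetic colorimetric format: TGR-catalysed, NADPH-driven DTNB reduction monitored via TNB absorbance. Enzyme dispensed at 20 nM; compound exposure 15 min at room temperature before reaction start.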
SARS PLpro yeast: inhibitors of SARS-CoV papain-like protease in yeast; S. cerevisiae expressing SARS-CoV PLpro, growth rescue; Potency, µM (series often up to 32.9 µM), for inactives: top-dose activity, positive = growth rescue, usual class: activators; AID 485353; 330,000 compounds, 0.19% hits; calls by dose curve; further: potency means the concentration at half of the fitted maximal effect; 0% is about no effect; nearly all actives have a fitted effect of over 55% in size
Pf growth 96h: P. falciparum growth inhibition at 96 hours. 320,000 compounds, 6.9% hits. P. falciparum luciferase reporter growth, 96 h. Potency, µM (highest dose often 28.7 µM), inactives show top-dose activity change, negative = inhibition, most hits filed as inhibitors; further: potency means the concentration at half of the fitted maximal effect; on the % scale 0 is the no-effect control and ±100 the full control effect
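Cell-based qHTS: luciferase-tagged P. falciparum in erythrocytes (2% hematocrit, 0.05% parasitemia final) incubated with compounds for 96 hours, 37 C, 5% CO2; luciferase detection reagent then added and luminescence measured.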
HCMV antiviral: blocks human cytomegalovirus replication. HFF cells, HCMV-luciferase reporter, 72 h; hits give low values. 410,000 compounds, 4.5% hits. activity change, negative = inhibition, % at 57.5 µM; in the data active means activity change below about -60%; inconclusive means no clear call, values can overlap the other calls; inactive means above about -39%; further: on the % scale 0 is the no-effect control and ±100 the full control effect
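Inhibition of viral replication was scored as loss of reporter luminescence in HFFs infected with HCMV-luciferase (MOI 1 PFU/cell) for 72 h; compounds tested at 2 doses, normalized to buffer and Salinomycin controls.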
HCV inh: blocks hepatitis C virus; Huh7.5.1 HCVcc-Cre infection, luciferase reporter, 44 h; Potency, µM (doses to about 41.8 µM), for the others: at the highest dose activity change, negative = inhibition, most hits filed as inhibitors; 340,000 compounds, 3.4% hits; AID 651820; further: potency means the concentration at half of the fitted maximal effect; on the % scale 0 is the no-effect control and ±100 the full control effect
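HCVcc-Cre virus at an moi near 0.5 was added right after compound to cells cultured 4 h from seeding (1,000 cells/well). Luciferase activity was determined 44 h later, 15 min after substrate addition at RT.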
Pf growth 48h: P. falciparum growth inhibition at 48 hours (one generation); Potency, µM (series often up to 28.7 µM), for inactives: at the highest dose activity change, negative = inhibition, most hits filed as inhibitors; P. falciparum luciferase growth in erythrocytes, 48 h; 310,000 compounds, 5.9% hits; further: potency means the concentration at half of the fitted maximal effect; on the % scale 0 is the no-effect control and ±100 the full control effect
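Luminescence readout; reporter = integrated firefly luciferase in P. falciparum. RBC culture at 2% hematocrit, 0.1% parasitemia final, 37 C/5% CO2; decreased signal taken as growth inhibition.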
The depositor's hits bear a star; ? = inconclusive; . = no result given. An excerpt weighted towards active compounds, which were near 15% of everything screened. Unless noted, the call rests on the fitted dose curve; in most records, active means well fitted curve in the direction sought with a large enough effect; inconclusive means small, poorly fitted or top-dose-only effect, or another doubt; inactive means no such curve, though single readings can be large; an effect the other way counts as inactive or inconclusive.

SMILES	Sm TGR block	SARS PLpro yeast	Pf growth 96h	HCMV antiviral	HCV inh	Pf growth 48h
c1ccc(N2CCN(c3ncnc4scc(-c5cccs5)c34)CC2)cc1	9%	7%	-27%	-38	11µM*	?
CC1C/C(=N/O)C(C)CN1 (stereo unspecified)	?	2%	19%	47	5%	.
C=CCc1c(NCCO)nc(C)[nH]c1=O	16%	-1%	?	.	6%	45%
Cn1c2c(c(=O)n(C)c1=O)C1(C(=O)Nc3ccccc31)C(C#N)=C(N)O2 (stereo unspecified)	?	-13%	8.3µM*	25	7%	10µM*
COc1cc(/C=C(\C#N)c2nc3ccccc3[nH]2)ccc1OC(=O)c1ccco1	0%	-13%	20%	88	?	58%
Cc1ccc(-c2csc3nnc(SCC(=O)NCc4ccc5c(c4)OCO5)n23)cc1	-4%	-1%	.	-16	6.3µM*	?
COc1ccc(CC(=O)NCc2ccc3c(c2)CCN3C(=O)c2ccccc2)cc1OC	-3%	.	.	18	.	.
CC(=O)n1cc(N(C(=O)CCl)c2ccc([N+](=O)[O-])cc2)c2ccccc21	0.71µM*	-2%	?	?	7.1µM*	3.7µM*
COc1ccc2c3n([n+]([O-])c2c1)C(C)CN=C3c1ccc(Cl)cc1 (stereo unspecified)	.	.	.	50	.	.
COc1ccc(C(C(=O)NCc2ccccc2)N(Cc2ccco2)C(=O)c2snc(C(N)=O)c2N)cc1OC (stereo unspecified)	7%	-7%	14%	?	?	10µM*
Cc1ccc(C(c2sc3nc(-c4ccco4)nn3c2O)N2CCCCC2)cc1 (stereo unspecified)	6%	.	.	21	.	.
CC(C)(C)NS(=O)(=O)c1ccc(CCC(=O)NCc2ccc3c(c2)OCO3)cc1	32µM*	-7%	?	13	13%	-22%
COc1ccc(OCCN2CCC(C(=O)NC(c3ccc(Cl)cc3)c3cnccn3)CC2)cc1 (stereo unspecified)	.	.	.	8	.	.
COc1ccccc1NC(=O)C(=O)N/N=C/c1ccc([N+](=O)[O-])s1	.	-2%	1.7µM*	-27	-16%	2.6µM*
O=C(NC1CCCC1)C(c1ccc(F)cc1)N1CCC(O)(c2ccc(Cl)cc2)CC1 (stereo unspecified)	.	.	.	19	.	.
COc1cc(C(=O)N2CCC(NC(=O)C(Cc3ccc(C)cc3)NC(C)=O)CC2)cc(OC)c1OC (stereo unspecified)	3%	1%	5.9µM*	.	16%	-4%
COc1ccc(-c2[nH]ncc2CN2CCC(c3ccncc3)CC2)cc1F	0%	-4%	-7%	17	29%	2%
Oc1c(N=Nc2nn[nH]n2)ccc2ccccc12	.	.	.	-85*	.	.
C#CCOCC1CN(C)C(=O)O1 (stereo unspecified)	.	.	.	5	.	.
CCOCCn1c(C(C)O)nc2ccccc21 (stereo unspecified)	2%	11%	3.7µM*	4	-12%	25%
COc1ccccc1NC(=O)CNC(c1ccccc1)c1ccccc1	1%	-5%	?	-14	-10%	?
Cc1ccc([C@H]2C(C(=O)O)=CC[C@@H](c3ccc4c(c3)OCO4)N2S(=O)(=O)c2ccc(C)cc2)cc1	.	-1%	.	1	-6%	.
c1ccc(CN2CCN(c3nc(-c4ccccc4)nc4ccccc34)CC2)cc1	-10%	7%	.	2	-18%	3.3µM*
Cc1ccc(CS(=O)(=O)Cc2ccc(C(=O)N3CCC4(CC3)OCCO4)o2)cc1	45µM*	1%	-1%	9	10%	0%
CCOC(=O)c1cnc(-n2nc(C)cc2C)nc1NC1CCCC1	14%	-4%	?	-108*	1.1µM*	1.5µM*
SMILES	Sm TGR block	SARS PLpro yeast	Pf growth 96h	HCMV antiviral	HCV inh	Pf growth 48h
O=C(NCc1cccnc1)c1cc(C2CCCN(S(=O)(=O)c3cccs3)C2)on1 (stereo unspecified)	.	.	.	-4	.	.
O=C(CCC(=O)N1CCN(c2ccccc2F)CC1)N1CCN(c2ccc(F)cc2)CC1	6%	-8%	?	-62*	?	-13%
CC1CC(C)CN(CCCNC(=O)COc2cc(=O)n(C)c3ccccc23)C1 (stereo unspecified)	-5%	-15%	-5%	117	-6%	10µM*
O=C(O)/C=C/C(=O)NCc1ccccc1	50µM*	-37%	2%	12	16%	9%
COC(=O)c1ccccc1NC(=S)N(Cc1ccc2c(c1)OCO2)Cc1cc2ccc(C)cc2[nH]c1=O	1%	21%	?	?	?	9.3µM*
CC[C@]1(C(=O)OC)[C@H]2C(=O)N(C)C(=O)[C@H]2[C@H]2CN=C(SC)N21	.	.	.	-4	14%	.
O=C1NC(c2cccc3ccccc23)Nc2ccc(Cl)cc21 (stereo unspecified)	.	.	.	-73*	-24%	.
O=C(COc1ccccc1Cl)Nc1ccc(CN2CCOCC2)cc1	-19%	0%	51%	-12	13µM*	0%
N#Cc1c(N)sc2c1CCN(CCc1ccccc1)C2	-17%	-14%	79%	-2	-14%	10µM*
Cc1ccc2c(c1)N(CC(=O)N1CCCC1)C(=O)C(C)O2 (stereo unspecified)	79%	12%	?	-5	12%	?
O=C1CC/C=C\C[C@@H](CC(=O)N(CCO)Cc2ccccc2)C(=O)N2CCC[C@H]2CO1	.	4%	.	-14	?	.
Cc1ccc(OCC(=O)Nc2ccc(S(=O)(=O)Nc3onc(C)c3C)cc2)cc1	89µM*	1%	?	10	15%	12%
C=CC1=C2C=C(C3CC3)N(C3CC3)C=C2C(=O)C(C)(OC(=O)c2ccco2)C1=O (stereo unspecified)	.	.	.	20	4%	.
O=c1cc(CN2CCCCC2)c2c(ccc3ccccc32)o1	.	.	.	-8	.	.
N#C/C(=C\c1ccc(OCCN2CCOCC2)cc1)C(=O)Nc1ccccc1F	0%	-8%	108%	-13	8%	3%
O=[N+]([O-])c1ccc(C[n+]2cccc3ccc4cccnc4c32)cc1	0%	0%	?	-96*	?	0.26µM*
COc1ccc(C(=O)Nc2ccc3oc(-c4cccnc4)nc3c2)cc1OC	13%	-1%	?	-17	-4%	?
Cc1cc(F)ccc1NCC(=O)Nc1ccccc1Br	-18%	-41%	?	7	13%	?

Screens from PubChem BioAssay.
